Reference: PubChem BioAssay AID720540 (National Center for Advancing Translational Sciences (NCATS), 2013)
Screen size: about 1,300 compounds; about 460 (35%) were called active. Another 39% or so got no clear call; they are omitted. Calls come from the whole dose curve; as a rule, active = well fitted inhibition curve with a large enough effect; inconclusive = small, poorly fitted or top-dose-only effect; inactive = flat fitted curve, though single readings scatter. The list shows a part of the results.

target: Protein phosphatase EYA2 (Homo sapiens) (UniProt O00167); assay: qHTS for Inhibitors of the Phosphatase Activity of Eya2: Confirmatory Assay for Cherry-picked Compounds; settings: purified EYA2 phosphatase activity, qHTS confirmation; series mostly up to 46.1 µM; note: nearly all actives have a fitted effect of over 65% in size
Sequence (O00167 whole entry, looked up): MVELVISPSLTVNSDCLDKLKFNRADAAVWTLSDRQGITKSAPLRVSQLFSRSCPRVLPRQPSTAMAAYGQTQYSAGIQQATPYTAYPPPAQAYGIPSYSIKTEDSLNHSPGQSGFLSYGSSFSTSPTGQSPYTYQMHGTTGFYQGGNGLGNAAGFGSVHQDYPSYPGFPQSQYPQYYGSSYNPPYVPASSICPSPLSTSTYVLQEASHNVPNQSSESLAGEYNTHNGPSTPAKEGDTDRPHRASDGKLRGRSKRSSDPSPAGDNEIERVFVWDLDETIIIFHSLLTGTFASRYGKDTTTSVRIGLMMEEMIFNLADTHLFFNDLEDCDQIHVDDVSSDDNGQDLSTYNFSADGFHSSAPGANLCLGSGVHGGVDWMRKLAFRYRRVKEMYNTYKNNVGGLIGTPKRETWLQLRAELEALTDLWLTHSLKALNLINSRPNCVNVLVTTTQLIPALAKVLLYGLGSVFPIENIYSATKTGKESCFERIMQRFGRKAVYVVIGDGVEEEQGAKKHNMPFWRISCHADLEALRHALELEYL
Method in brief: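 Eya2 (0.2 uM working solution) preincubated 10 min at room temperature with compound in pH 7.5 HEPES buffer with MgCl2, BSA, DTT. OMFP added (50 uM working solution), 10 min more; fluorescence 485/525 nm, normalized to EGTA and DMSO.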
Potency is the fitted concentration of half-maximal effect.

| Structure (SMILES) | Potency |
| --- | --- |
| Nc1ccccc1C(=O)NNc1c2ccccc2nc2ccccc12 | 8.49 µM (active) |
| Cc1ccc(OCCSc2nc3ccccc3n2CCC(=O)O)c(C(C)C)c1 | inactive |
| CCCNC(=O)C1(C)CCN(Cc2cccc(OC(=O)c3ccccc3)c2)C1 (stereo not given) | inactive |
| CNC(=O)c1cc2c(cn1)[nH]c1ccccc12 | inactive |
| CSCc1cc(N(C)c2ccccc2)nc(-c2ccccn2)n1 | 15.1 µM (active) |
| COCCNC(=O)CCC(=O)NNc1nc2ccccc2c2nc(-c3ccccc3)nn12 | inactive |
| COc1ccc(C(NC(C)=O)c2cc(Cl)c3cccnc3c2O)cc1OC (stereo not given) | 1.69 µM (active) |
| O=C(Nc1ncc(Cc2ccccc2Cl)s1)c1ccc(-c2cccc([N+](=O)[O-])c2)o1 | inactive |
| CC(C)Cc1nc2oc3c(=O)[nH]cnc3c2c2c1CCC2 | 19 µM (active) |
| COc1cc(C(C(=O)NC2CCCCC2)N(C(=O)Cc2c[nH]c3ccccc23)c2ccc(C)cc2)cc(OC)c1OC (stereo not given) | inactive |
| Cc1cc2nc(/N=C(\N)NC(=O)N3c4ccccc4Sc4ccccc43)nc(C)c2cc1C | inactive |
| CN(C)c1ccc(C(=C2C=CC(=[N+](C)C)C=C2)c2c(O)c(S(=O)(=O)[O-])cc3cc(S(=O)(=O)O)ccc23)cc1 | 7.57 µM (active) |
| Cc1cnc2c(C)cccc2c1/C=C/c1ccc(N(C)C)cc1 | 6.01 µM (active) |
| COc1ccccc1C(CCNCc1ccc(N(C)C)cc1)c1ccc(OC(C)C)cc1 (stereo not given) | 6.01 µM (active) |
| COc1cc(NC(=O)c2cccs2)c(OC)cc1NC(=O)Nc1ccc(F)cc1 | inactive |
| CC1CCN(C(=O)Nc2ccc3nc(-c4ccco4)c(-c4ccco4)nc3c2)CC1 | 6.75 µM (active) |
| O=C(OCC(=O)c1ccc(Cl)cc1Cl)c1ccccn1 | 19 µM (active) |
| CCOC(=O)c1nn2c(C(F)(F)F)cc(-c3ccc(OC)cc3)nc2c1Br | 12 µM (active) |
| O=C(Nc1ccc(Nc2ccccc2)cc1)c1ccc(Cl)cc1[N+](=O)[O-] | inactive |
| Cc1nc(C)c(-c2csc(Nc3ccc(O)c(C(=O)O)c3)n2)s1 | 19 µM (active) |
| Cn1c(=O)n(Cc2ccc(F)cc2)c(=O)c2c1nc1n2CCN1Cc1ccco1 | 16.9 µM (active) |
| CC(=O)Oc1cccc(C(=O)Nc2cccc(C(=O)Nc3ccccc3C(=O)O)c2)c1 | 15.1 µM (active) |
| O=C(Cn1c(S(=O)(=O)Cc2ccccc2)nc2ccccc21)N1CCCCC1 | inactive |

| Structure (SMILES) | Potency |
| --- | --- |
| O=C1C(Nc2cccc(O)c2)=C(N2CCCCC2)C(=O)c2ccccc21 | 15.1 µM (active) |
| COc1ccc(C(=O)CC(=O)Nc2ccc([N+](=O)[O-])cc2)cc1 | inactive |
| Cc1csc(NC(=O)CSc2ccc(-c3ccccn3)nn2)n1 | 4.26 µM (active) |
| CCOc1ccc(NC(=O)COc2cccc3cccnc23)cc1S(=O)(=O)N1CCCC1 | 19 µM (active) |
| O=C(Nc1nc(-c2ccco2)c(-c2ccco2)s1)C1CC(=O)N(c2ccc3c(c2)OCCO3)C1 (stereo not given) | 19 µM (active) |
| CCc1nnc2c(N(C)C)nc3ccccc3n12 | 15.1 µM (active) |
| CCOc1cccc(CN2CCC(CCC(=O)NC3CC3)CC2)c1O | inactive |
| CN(C)c1ccc(C=C2C=Cc3ccccc32)cc1 | 3.79 µM (active) |
| CN(C)c1ccc(-c2ccnc3c2CC(C)(C(=O)NCCC(F)(F)F)O3)cc1 (stereo not given) | inactive |
| COc1ccc(S(=O)(=O)c2c(O)c3ccc(C(=O)Nc4cccc(F)c4)cc3[nH]c2=O)cc1 | 0.338 µM (active) |
| O=C(NN1C(=O)/C(=C\c2ccc(O)c([N+](=O)[O-])c2)SC1=S)c1ccccc1Cl | 12 µM (active) |
| C/C(N)=C(/C#N)C(=O)CSc1nnc(Nc2cccc(C)c2)s1 | inactive |
| CC1(C)CC(=O)C(C2C3=C(CC(C)(C)CC3=O)Oc3c(Br)cc(Br)cc32)=C(O)C1 (stereo not given) | 3.79 µM (active) |
| Cc1ccc(C(=O)Oc2ccc3ccc(=O)oc3c2)cc1 | 1.9 µM (active) |
| COC(=O)c1ccc(OC(=O)c2cccs2)cc1 | 10.7 µM (active) |
| COc1ccc(C(=O)Nc2nnc(-c3ccccc3)o2)cc1OC | 19 µM (active) |
| CCn1c(SCC(=O)N2CCN(c3ccccc3)CC2)nc2c(c1=O)SC(C)C2 (stereo not given) | inactive |
| CCc1nnc(NS(=O)(=O)c2ccc(NCc3cc(Cl)cc(Cl)c3O)cc2)s1 | 2.39 µM (active) |
| CC(Oc1ccc(F)cc1)C(=O)Nc1cc(S(=O)(=O)N2CCCCC2)ccc1N1CCN(C)CC1 (stereo not given) | inactive |
| COc1ccccc1/C=C/C=N/N1CCN(Cc2cccc3ccccc23)CC1 | 8.49 µM (active) |
| O=C(Nc1nncs1)c1cc(-c2ccco2)nc2ccccc12 | 19 µM (active) |
| CCOC(=O)C1=C(COC(=O)CCOc2ccccc2)NC(=O)NC1C (stereo not given) | inactive |
| O=C(CCS(=O)(=O)c1ccc(Br)cc1)N1CCCCCC1 | inactive |

| Structure (SMILES) | Potency |
| --- | --- |
| O=S(=O)(Nc1cccc2cccnc12)c1ccccc1Br | 16.9 µM (active) |
| Nc1n[nH]c2cc(=O)n(-c3ccc(Cl)cc3)nc12 | inactive |
| CN(C)S(=O)(=O)c1cccc(NC(=O)COc2ccccc2C(=O)Nc2ccccc2)c1 | 13.5 µM (active) |
| COc1ccc2[nH]cc(CCn3ccc(O)c(C/C=C/c4ccccc4)c3=O)c2c1 | 21.3 µM (active) |
| O=C(NN=C1CCCC1)c1[nH]c2ccc(Br)cc2c1-c1ccccc1 | inactive |
| CN(C)c1ccc(/C=C2\C(Cl)=Cc3ccccc32)cc1 | 5.36 µM (active) |
| Cc1ccc(-n2[nH]c(C)c(C=Nc3ccc(S(=O)(=O)Nc4nccs4)cc3)c2=O)cc1C | 8.49 µM (active) |
| CCn1c2ccccc2c2cc(NC(=O)COC(=O)c3ccc(NC(=O)CC#N)cc3)ccc21 | inactive |
| Cc1cc(O)cc(O)c1/C=N/NC(=O)c1ccc2c(c1)OCCO2 | 7.57 µM (active) |
| OCCN(Cc1cccnc1)Cc1ccccn1 | 5.36 µM (active) |
| COc1cc2[nH]cc(C(=O)NCc3ccccc3)c(=O)c2cc1OC | 5.36 µM (active) |
| Cn1c(=O)c(N)c2c3c(c(Br)ccc31)C(=O)c1ccccc1-2 | 6.01 µM (active) |
| COc1ccc(C2CC(c3ccccc3OC(=O)/C=C/c3ccccc3)=NN2C(C)=O)cc1 (stereo not given) | 19 µM (active) |
| Cc1cc(C)nc(-n2nc(C)cc2NC(=O)c2cc3ccccc3oc2=O)n1 | 5.36 µM (active) |
| O=C1C(N2CCOCC2)=Cc2cccc3cccc1c23 | 19 µM (active) |
| CC(=O)N1CCN(/[N+]([O-])=N/Oc2ccc([N+](=O)[O-])cc2[N+](=O)[O-])CC1 | 19 µM (active) |
| CN(C)c1ccc(/C=C2\C=Cc3cc(N)ccc32)cc1 | 8.49 µM (active) |
| CCN(Cc1cccc(S(=O)(=O)O)c1)c1ccc(C(=C2C=CC(=[N+](CC)Cc3cccc(S(=O)(=O)O)c3)C=C2)c2ccc(O)cc2S(=O)(=O)O)cc1 | 6.01 µM (active) |
| Cn1nc(C(=O)Nc2nc3ccccc3[nH]2)c2ccccc2c1=O | 16.9 µM (active) |
| N#C/C(=C\C1=C(N2CCOCC2)C(=C\c2ccccc2)/CC1)C(=O)Nc1ccccc1F | 1.07 µM (active) |
| O=[N+]([O-])c1ccc(/C=C2\C=Cc3ccccc32)cc1 | 4.78 µM (active) |
| O=C(C1CCN(c2nnc(-n3cccc3)s2)CC1)N1CCOCC1 | inactive |
| CN(C)c1ccc(Sc2ccc3nc(N)nc(N)c3c2)cc1 | 6.75 µM (active) |

| Structure (SMILES) | Potency |
| --- | --- |
| CN(Cc1ccccc1F)c1nc(-c2cccnc2)nc2ccccc12 | inactive |
| O=c1cc2ncc(-n3cc([N+](=O)[O-])cn3)cn2[nH]1 | inactive |
| CCCOc1ccc(C2C3=C(Nc4nc(N)[nH]c(=O)c42)c2ccccc2C3=O)cc1 (stereo not given) | 3.38 µM (active) |
| C[C@](N)(Cc1ccc(O)c(O)c1)C(=O)O | inactive |
| CCCCC1=CC2=C(c3ccco3)C(=O)C(C)(OC(=O)c3ccc(OC)cc3)C(=O)C2=CN1CCc1ccccn1 (stereo not given) | inactive |
| COc1ccc(NC(=O)c2[nH]c(C)c(C(C)=O)c2C)cc1Cl | inactive |
| Cc1ccc(NC(=S)N2CCc3[nH]c4ccccc4c3C2)cc1 | inactive |
| N#C/C(=C/c1ccc(OC(=O)c2ccc(Br)s2)cc1)c1nc2ccccc2[nH]1 | inactive |
| O=C(Oc1ccc(C(=S)N2CCOCC2)cc1)c1ccccc1F | 6.01 µM (active) |
| OC(COc1ccc2cc(Br)ccc2c1)Cn1ccnc1 (stereo not given) | inactive |
| Oc1c(C(c2ccc(Cl)cc2)N2CCCC2)cc(Cl)c2cccnc12 (stereo not given) | 6.75 µM (active) |
| CCOC(=O)C1=C(N)Oc2c(oc(CO)cc2=O)C1c1ccc(Cl)cc1 (stereo not given) | inactive |
| C=C(C)COc1ccc(-c2nc(N)nc(C)c2-c2ccc(OC)cc2)c(O)c1 | 7.57 µM (active) |
| O=C(Cn1ccc(=O)[nH]c1=O)Nc1nccs1 | inactive |
| Clc1ccc(-n2nnnc2-c2cnc3ccccc3c2-c2ccccc2)cc1 | inactive |
| CC(C(=O)c1ccc(Br)cc1)[n+]1cccc2ccccc21 (stereo not given) | inactive |
| CCOc1cc(C=NNC(=O)c2cccc(S(=O)(=O)N3CCCC3)c2)ccc1O | 6.01 µM (active) |
| O=S(=O)(NCCSCc1ccc(Cl)c(Cl)c1)c1ccc2c(c1)OCCO2 | inactive |
| Cc1cc(NC(=O)c2cccs2)cc(-c2nc3ncccc3o2)c1O | inactive |
| COc1ccc(Oc2nc(-c3ccccn3)ncc2OC)cc1 | 19 µM (active) |
| CC(C)S(=O)(=O)c1cnc(-c2ccccn2)nc1N | 16.9 µM (active) |
